Screening results from PubChem.
Sampled rows, rich in hits. Any-hit rate of the full collection: about 2.3%.
Shn3 3UTR inh: inhibitors of Schnurri-3 3'UTR reporter in osteoblasts. Clone20 osteoblast Shn3 3'UTR firefly luciferase, 24 h. hit rate 0.52% among 360,000. inhibition, % at 12.5 µM;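 active = mean inhibition of at least 75% with every replicate also reaching 75%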
Gli-Sufu block: antagonists of Gli-Sufu signaling; inhibition, % at 5 µM; AID 588413; hit rate 0.74% among 340,000; Sufu-KO-LIGHT fibroblasts, Gli luciferase reporter luminescence;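 active = inhibition above about 55%, limit read from the data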
H9c2 TAG inh: triacylglycerol accumulation inhibition | inhibition, % at 12.5 µM | hit rate 0.66% among 230,000 | H9c2 cells, Nile Red lipid (TAG) fluorescence; cells loaded with 200 µM oleic acid;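 active = pattern-corrected inhibition of lipid staining of at least 50% with the nuclear-stain viability signal not falling by more than 50%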
Jurkat NFkB inh: inhibitors of the PMA/ionomycin-induced NF-kB reporter in Jurkat cells | PMA/ionomycin-induced NF-kB luciferase reporter, luminescence | AID 435003 | inhibition, % at 4 µM | hit rate 0.53% among 330,000; in the data active = inhibition above about 50%
697 NFkB inh: lowers PMA/ionomycin-induced NF-kB signal in 697 B cells; 697 B-cell NF-kB luciferase reporter, 16 h; inhibition, % at 4 µM; hit rate 0.33% among 330,000; in the data active = inhibition above about 35%
aSyn UTR inh: MLPCN primary screen, SNCA 5' untranslated region; alpha-synuclein 5'UTR reporter, inhibitor activity; inhibition, % (tested at 7.5 µM); hit rate 0.82% among 300,000; in the data active = inhibition above about 60%;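 also: H4 neuroglioblastoma cells stably carrying SNCA 5'UTR luciferase fusion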
Gli antag conf: Gli-SUFU antagonism confirmation, single concentration. shares compounds with Gli-Sufu block. Sufu-KO-LIGHT cells, Gli luciferase reporter, luminescence. inhibition, % at 5 µM. hit rate 40% among 2,500. AID 602428;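 active = mean inhibition at 5 µM reaching about 45%, limit read from the data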
SufuKO cytotox: counter-screen for Gli-SUFU antagonists: cytotoxicity | cytotoxicity, % at 5 µM | shares compounds with Gli-Sufu block | hit rate 32% among 2,500 | Sufu-KO-LIGHT cells cytotoxicity, ATP luminescence;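 active = mean cytotoxicity at 5 µM above about 25%, limit read from the data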;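 also: cells exposed to compound overnight for roughly 16 to 18 hours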
Wnt3a counter: counter-screen for Gli-SUFU antagonists: Wnt3a reporter inhibition. shares compounds with Gli-Sufu block. Wnt-LIGHT cells, Wnt3a-driven luciferase reporter, luminescence. inhibition, % at 6.25 µM. hit rate 20% among 2,500. AID 651995;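 active = mean inhibition above about 25%, limit read from the data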
Of the large screens only hits and unclear results are named; the others gave an inactive call (follow-up assays come after a bar, where shown).

O=C(NNC1=Nc2ccccc2SC1)c1ccc(F)cc1	none
Nc1cc(N)c(OCC(F)(F)F)cc1OCC(F)(F)F	Gli-Sufu block 68.0 (no result: H9c2 TAG inh) | Gli antag conf inactive | SufuKO cytotox inactive | Wnt3a counter inactive
CCN(CC)S(=O)(=O)c1cc(C(=O)Nc2cc(Cl)ccc2N2CCN(C)CC2)ccc1Cl	none (no result: H9c2 TAG inh)
COc1ccc(N(C)C(=O)c2ccc3c(c2)nnn3C)cc1	none
Cc1ccc(CNC(=O)c2ccc3c(=O)c(O)c(-c4ccc(C)cc4)[nH]c3c2)cc1	Shn3 3UTR inh 87, Gli-Sufu block 66, aSyn UTR inh 94 | Gli antag conf 63 | SufuKO cytotox inactive | Wnt3a counter 70
O=C(Nc1ccc2c(c1)OCO2)c1cc2nc(C3CC3)cc(C(F)(F)F)n2n1	none (no result: H9c2 TAG inh, Jurkat NFkB inh, 697 NFkB inh)
O=C(O)Cn1cccc1C(=O)c1ccccc1	Gli-Sufu block 95.9 (no result: H9c2 TAG inh, aSyn UTR inh) | Gli antag conf inactive | SufuKO cytotox inactive | Wnt3a counter inactive
CCOC(=O)c1c(N)sc(C(O)(C(F)(F)F)C(F)(F)F)c1-c1ccc(Cl)cc1	none
COC(=O)c1c(-n2cnnn2)sc(C)c1C	none (no result: H9c2 TAG inh) | Gli antag conf inactive | SufuKO cytotox inactive | Wnt3a counter inactive
COc1ccc(N/C=C(\C#N)S(=O)(=O)c2ccc(Cl)cc2)c(OC)c1	Gli-Sufu block 65.0 (no result: H9c2 TAG inh) | Gli antag conf inactive | SufuKO cytotox inactive | Wnt3a counter inactive
COC(=O)c1[nH]c2c(c1C)C(=O)CC(c1ccccc1)C2 (stereo not drawn)	Gli-Sufu block 56.9 (no result: H9c2 TAG inh) | Gli antag conf 51.7 | SufuKO cytotox 53.4 | Wnt3a counter inactive
COc1cccc(N/C=C/C(=O)c2ccc(Cl)cc2)c1	none (no result: H9c2 TAG inh, Jurkat NFkB inh, 697 NFkB inh)
COc1ccccc1N1CCN(c2ncc(C(=O)N3CCN(c4cccc(Cl)c4)CC3)c3ccccc23)CC1	Shn3 3UTR inh 92.7, Gli-Sufu block 60.6 (no result: H9c2 TAG inh) | Gli antag conf 67.3 | SufuKO cytotox inactive | Wnt3a counter inactive
CCCS(=O)(=O)NCCc1cc2cc(C)c(C)cc2[nH]c1=O	none
CC1C(=O)OC(c2ccc(Cl)cc2)C(C)(C)C1=O (stereo not drawn)	none (no result: H9c2 TAG inh)
CC(=O)NNc1ncnc2c1cnn2-c1ccccc1	Gli-Sufu block 57.1 | Gli antag conf inactive | SufuKO cytotox 31.2 | Wnt3a counter inactive
CCOC(=O)c1c(C)c(C(=O)NCc2ccco2)c(C)n1CC	none
CCCC(CCC(=O)Nc1ccc(S(N)(=O)=O)cc1)C(=O)O (stereo not drawn)	none
O=C(COc1ccccc1Cl)Nc1cc(Cl)ccc1O	none (no result: Jurkat NFkB inh, 697 NFkB inh)
Cc1ccc(/C=C2/Sc3ccc(C(=O)NCCN4CCOCC4)cc3NC2=O)cc1	none (no result: H9c2 TAG inh)
Cn1c(Cn2c(=O)sc3ccccc32)nnc1SCC(=O)N1CCCC1	none (no result: H9c2 TAG inh)
Oc1c(N=Nc2nn[nH]n2)ccc2ccccc12	none (no result: Gli-Sufu block, H9c2 TAG inh, Jurkat NFkB inh, 697 NFkB inh, aSyn UTR inh)
COC(=O)c1c(NC(=O)Cc2cccs2)sc2c1CCCC2	none
CC1=C(C(=O)Nc2ccccc2C)C(c2ccc(C)o2)C2=C(CCCC2=O)N1 (stereo not drawn)	Gli-Sufu block 97 (no result: H9c2 TAG inh) | Gli antag conf inactive | SufuKO cytotox inactive | Wnt3a counter 35
CN1C(=O)C(C)(C)c2cc(S(=O)(=O)N3CCN(c4ccccc4F)CC3)ccc21	none
O=C(c1ccc(F)cc1)N1CCN(C2CCCCC2)CC1	Gli-Sufu block 58 (no result: H9c2 TAG inh) | Gli antag conf inactive | SufuKO cytotox inactive | Wnt3a counter inactive
O=c1c2nnn(Cc3ccccc3)c2ncn1-c1ccccc1	none
CCC(C)[C@H]1CN=C(N)N1CCc1cccc2ccccc12 (stereo partly drawn)	Gli-Sufu block 62 (no result: H9c2 TAG inh) | Gli antag conf 66 | SufuKO cytotox inactive | Wnt3a counter inactive
CC(C)c1nc2oc3c(NCCO)ncnc3c2c2c1COC(C)(C)C2	none
COc1ccccc1OCc1nc(C#N)c(NCCCn2ccnc2)o1	none
Cc1sc2ncnc(NCC3COc4ccccc4O3)c2c1C (stereo not drawn)	Gli-Sufu block 77 (no result: H9c2 TAG inh, Jurkat NFkB inh, 697 NFkB inh) | Gli antag conf 72 | SufuKO cytotox 34 | Wnt3a counter inactive
CC(C)(C)C(=O)NC(=S)Nc1ccccc1C(=O)NC1CCCCC1	Gli-Sufu block 76 (no result: Shn3 3UTR inh) | Gli antag conf inactive | SufuKO cytotox 46 | Wnt3a counter inactive
C[C@H]1CN([C@@H](C)CO)C(=O)c2cccc(NC(=O)c3cnccn3)c2O[C@@H]1CN(C)C(=O)Nc1ccc2c(c1)OCO2	none (no result: aSyn UTR inh)
CC(Oc1cccc2c1OC(C)(C)C2)C(=O)O (stereo not drawn)	Gli-Sufu block 96.0 | Gli antag conf inactive | SufuKO cytotox inactive | Wnt3a counter inactive
O=C(O)Cc1csc(Nc2cccc(Cl)c2)n1	Gli-Sufu block 69 | Gli antag conf inactive | SufuKO cytotox inactive | Wnt3a counter inactive
c1ccc(C[n+]2cccc(-c3ccccc3)c2)cc1	Gli-Sufu block 57 (no result: H9c2 TAG inh) | Gli antag conf 57 | SufuKO cytotox inactive | Wnt3a counter inactive
CCc1ccc2c(CN3CCN(S(=O)(=O)c4ccccc4F)CC3)cc(=O)oc2c1	Gli-Sufu block 56 (no result: aSyn UTR inh) | Gli antag conf inactive | SufuKO cytotox inactive | Wnt3a counter inactive
O=C(CSc1cccc2cccc(Cl)c12)NC1=NCCS1	none
Cc1cc(/C=c2/sc3nc4ccccc4n3c2=O)c(C)n1-c1ccccn1	Shn3 3UTR inh 90.9, Gli-Sufu block 85.7, aSyn UTR inh 87.9 (no result: H9c2 TAG inh) | Gli antag conf 93.6 | SufuKO cytotox 29.0 | Wnt3a counter 103.7
O=C(/C=C/c1ccco1)Nc1ccc(-c2nc3ccccc3[nH]2)cc1	Gli-Sufu block 67, aSyn UTR inh 89 (no result: H9c2 TAG inh, Jurkat NFkB inh, 697 NFkB inh) | Gli antag conf 55 | SufuKO cytotox inactive | Wnt3a counter inactive
COC(=O)c1ccc(/C=N/NC(=O)c2ccccc2Cl)cc1	none (no result: H9c2 TAG inh)
CC(C)=CCC/C(C)=C/CNC(=O)C[C@H]1C[C@H](C(=O)N2CCOCC2)[C@@]2(C)c3[nH]c4cc(CCC(=O)N(C)C)ccc4c3CCN2C1=O	Shn3 3UTR inh 89, Gli-Sufu block 58 (no result: Jurkat NFkB inh, aSyn UTR inh) | Gli antag conf 66 | SufuKO cytotox inactive | Wnt3a counter inactive
COc1ccccc1NC(=O)CN1CCN(CC(=O)Nc2ccccc2F)CC1	none (no result: Jurkat NFkB inh, 697 NFkB inh, aSyn UTR inh)
Cc1cccc(C(=O)NCCNC(=O)c2ccccn2)c1	none (no result: H9c2 TAG inh)
Cc1ccc(N/N=C(\C#N)C(=O)c2ccsc2)cc1	none
CC(C)(C)c1ccc(C(=O)NCCOc2ccccc2F)cc1	Gli-Sufu block 55.1, aSyn UTR inh 77.5 (no result: H9c2 TAG inh) | Gli antag conf 74.2 | SufuKO cytotox inactive | Wnt3a counter 88.9
COC(=O)C(C(=O)OC)N1C(=O)CCC1=O	none (no result: H9c2 TAG inh)
COc1cc(CNC(=O)c2cc(-c3cc(Cl)ccc3C)n[nH]2)cc(OC)c1	none (no result: Gli-Sufu block, Jurkat NFkB inh, 697 NFkB inh, aSyn UTR inh)
